In all, about 370,000 compounds went through this assay and about 2,800 (0.76%) were called active. The list comes from a sample in which actives are over-represented; it also holds similar structures and randomly drawn compounds. A number with no mark means an inactive call. Rule as the data show it: active = inhibition above about 21%; inactive = the rest.
Target: E3 ubiquitin-protein ligase UHRF1 (Homo sapiens) (UniProt Q96T88)
Assay: UHRF1 methylated DNA binding inhibitors, primary screen, counter-screen for MBD2 inhibitor project, biochemical, TR-FRET, human UHRF1, single concentration (AID 687016);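 also: UHRF1 SRA domain binding a hemimethylated CpG hairpin DNA probe; 0% = median of test compound wells and 100% = reference inhibitor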
Conditions: UHRF1 binding to methylated oligo, at 4.4 µM, stronger effect = higher value

Chain of E3 ubiquitin-protein ligase UHRF1 (Homo sapiens) (Q96T88 whole entry, looked up, the tested form may be a part): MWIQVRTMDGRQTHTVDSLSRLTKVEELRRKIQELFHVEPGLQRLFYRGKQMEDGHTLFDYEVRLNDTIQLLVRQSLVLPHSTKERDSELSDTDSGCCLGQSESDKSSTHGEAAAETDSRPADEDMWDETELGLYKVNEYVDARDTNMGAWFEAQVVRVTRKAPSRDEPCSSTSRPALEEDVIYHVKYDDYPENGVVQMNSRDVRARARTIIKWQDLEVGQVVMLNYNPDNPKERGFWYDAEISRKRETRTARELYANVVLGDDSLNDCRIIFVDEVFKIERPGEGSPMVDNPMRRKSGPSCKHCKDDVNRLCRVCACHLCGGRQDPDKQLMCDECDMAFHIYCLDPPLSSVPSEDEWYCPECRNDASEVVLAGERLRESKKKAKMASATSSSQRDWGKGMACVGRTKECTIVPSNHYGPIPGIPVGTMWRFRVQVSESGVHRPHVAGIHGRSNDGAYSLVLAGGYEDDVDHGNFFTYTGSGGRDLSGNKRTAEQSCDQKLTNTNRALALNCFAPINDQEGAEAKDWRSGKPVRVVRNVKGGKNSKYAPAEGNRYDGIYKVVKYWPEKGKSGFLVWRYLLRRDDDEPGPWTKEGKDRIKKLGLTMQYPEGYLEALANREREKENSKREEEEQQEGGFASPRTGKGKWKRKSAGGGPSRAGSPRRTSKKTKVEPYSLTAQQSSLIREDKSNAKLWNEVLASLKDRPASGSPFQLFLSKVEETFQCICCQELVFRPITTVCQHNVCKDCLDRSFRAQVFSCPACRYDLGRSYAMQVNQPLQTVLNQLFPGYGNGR

Row | SMILES | inhibition
1 | CCC(C)C(=O)Nc1cc([N+](=O)[O-])ccc1Cl (stereo not drawn) | -0.24%
2 | O=C(CCCCCN1C(=O)C2C3C=CC(C3)C2C1=O)Nc1ccccc1 (stereo not drawn) | -1.94%
3 | COc1ccc(/C=C2\CC3(OC(C)=O)CCCN2C3)cc1 (stereo not drawn) | -2.63%
4 | C=CCN1[C@H](CC(C)C)COc2cccc(N3CCCC3)c2S1(=O)=O | -0.17%
5 | COc1ccc2oc(C(=O)NCc3ccco3)c(C)c2c1 | -0.64%
6 | CCOC(=O)C(=O)N(Cc1ccccc1)c1ccccc1C(=O)Nc1cc(OC)ccc1OC | 1.4%
7 | COc1ccc(OCC(=O)Nc2cc(C)c(Cl)cc2OC)c([N+](=O)[O-])c1 | -2.47%
8 | O=C1CC[C@@H](COc2ccc3[nH]cc(-c4ccccc4)c3c2-c2ccccc2)N1 | -0.59%
9 | CCCCCCCCCOC1OC(CO)C(O)C(O)C1NC(C)=O (stereo not drawn) | 53.3% (active)
10 | CCCCC(=O)Nc1ccc(C(=O)NCCCn2ccnc2)cc1 | -2.85%
11 | O=C(CSc1nnc(-c2ccccn2)n1-c1ccc(Cl)cc1)Nc1ccccc1-c1ccccc1 | -0.44%
12 | CC(=O)c1cccc(-c2cnc3c(NC=O)cc(-c4ccc(N(C)C)cc4)cn23)c1 | 31.6% (active)
13 | C=CC1=C(C(=O)O)N2C(=O)[C@@H](NC(=O)/C(=N\OCC(=O)O)c3csc(N)n3)[C@H]2SC1 | 77.4% (active)
14 | C=CCN1C(=O)[C@@H](CC(=O)NCCCOCCCC)[C@]2(C(=O)OCC)CCCCC/C=C/12 | -0.5%
15 | CC(C)(C)NC(=O)C(c1cccnc1)N(C(=O)c1cnco1)c1ccc(C(C)(C)C)cc1 (stereo not drawn) | -2.85%
16 | CC(=O)OC12CCCN(C1)/C(=C/c1ccncc1)C2 (stereo not drawn) | 3.27%
17 | CC(=O)C1=C(C)NC(=O)NC1c1ccc2c(c1)OCO2 (stereo not drawn) | 0.08%
18 | C=CCc1cccc2cc(C(=O)N3CCN(C(=O)OCC)CC3)c(=O)oc12 | -2.84%
19 | COc1ccccc1C(=O)NC1CCCCN(C(C)C)C1=O (stereo not drawn) | 2.58%
20 | O=C(NC1CCCC1)C1CSCCS(=O)(=O)N1Cc1ccccc1 (stereo not drawn) | -0.6%
21 | O=C(O)CCCn1cc(NC(=O)COc2cccc(Cl)c2)cn1 | 5.22%
22 | COc1ccc(NC(=O)CN(C)C(=O)c2cc(C)oc2C)cc1 | 0.64%

Row | SMILES | inhibition
23 | COC(=O)[C@@]12CCCCC3=C1N(CCC3)C(=O)[C@H]2CC(=O)NCc1cccc2ccccc12 | -1.21%
24 | COC(=O)[C@]1(C#N)CC(=O)N(CC2CCCCC2)[C@@H]1c1ccccc1 | 5.42%
25 | CCCCNC(=O)C[C@H]1C(=O)N(Cc2ccc(OC)cc2)C2=CCCC[C@@]21C(=O)OCC | 5.53%
26 | COc1ccc(CSc2nnc(-c3cccc(C)c3)n2C)cc1 | 0.25%
27 | O=C(Nc1ccc(Cl)cc1)OCc1cc(-c2ccccc2)on1 | 2.42%
28 | COc1ccc(N2CCN(CCNS(=O)(=O)c3ccc([N+](=O)[O-])cc3)CC2)cc1 | -0.84%
29 | COc1ccc(S(=O)(=O)N2CCc3ccccc32)cc1C(=O)Nc1cc(S(C)(=O)=O)ccc1Cl | 21.6% (active)
30 | O=C(NCC1COc2ccccc2O1)c1ccc(NC(=O)c2cc(F)ccc2F)cc1 (stereo not drawn) | -0.34%
31 | Cc1ccc(Cn2cc(CN3[C@@H](CC(C)C)COc4ccc(Cl)cc4S3(=O)=O)nn2)cc1 | -2.98%
32 | CC(Cc1cccs1)NC(=O)c1cccc(Cl)c1 (stereo not drawn) | -1.41%
33 | O=[N+]([O-])c1ccc(COc2ccccc2CN2CCOCC2)cc1 | -1.96%
34 | C=CCN1C(=O)[C@@H](CC(=O)NCC2CCCCC2)[C@]2(C(=O)OC)CCCCC=C12 | -2.02%
35 | O=C(/C=C/[C@H]1O[C@@H](n2cnc3c(NC(=O)c4ccccc4)ncnc32)[C@H](O)[C@@H]1O)NCc1ccccc1 | 23% (active)
36 | CCCn1c(C(Cc2ccccc2)NC(=O)COC)nc2ccccc21 (stereo not drawn) | -1.58%
37 | CC(NC(=S)NC1CCCCC1)C(c1ccccc1)N1CCOCC1 (stereo not drawn) | 0.56%
38 | N#Cc1ccc(-c2ccc(Cl)cc2)nc1Oc1ccc(F)cc1 | -1.28%
39 | O=C(COc1cccc(Cl)c1)NCc1ccccc1 | 36% (active)
40 | CCN(CC(=O)Nc1ccc(NC(C)=O)cc1)C(=O)C1CC(=O)N(c2ccc3c(c2)OCCO3)C1 (stereo not drawn) | 1.89%
41 | Cc1ccc(COC(=O)CN2C(=O)NC3(CCCC3)C2=O)cc1 | 42.5% (active)
42 | Cc1cc(C(F)(F)F)c(C#N)c(SCC(=O)NC2CC2)n1 | 25.8% (active)
43 | OC(CN1C2=NCCCN2c2ccccc21)c1ccc(Br)cc1 (stereo not drawn) | 68.9% (active)
